Laboratory results taken from the supplement of paper PMC7156485.
Where “and” joins values, the source holds several entries; their conditions need not be identical. Identical values can stand only once. ± gives the standard deviation of the averaged measurements.

How the values were obtained:
Conditions in all cases: concentration: 10 µM; 24 h
HCC1569 [1] = assay: cell number relative to DMSO (% of DMSO); higher = more cells (less growth inhibition / toxicity)
In short: (§1)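 Compounds were applied at 10 µM for 24 h at 37 °C, in triplicate, to HCC1569 and TDF cells. The cells were then fixed and stained for H1.0, and nuclei were counterstained with DAPI. Nuclear H1.0 intensity or cell number is reported relative to the plate control as a percent, taking the median of replicates. Smoothing for positional effects was applied to HCC1569 values only.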

TDF [2] = assay: as above
In short: as §1

TDF [3] = assay: H1.0 immunofluorescence intensity relative to DMSO (% of DMSO); higher = stronger H1.0 induction, active = 120 or more
In short: as §1

HCC1569 [4] = assay: H1.0 immunofluorescence intensity relative to DMSO (% of DMSO); higher = stronger H1.0 induction, active = 140 or more
In short: as §1
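Throughout, for H1.0 immunofluorescence intensity relative to DMSO: TDF is a line of transformed human dermal fibroblasts of mesenchymal origin.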
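Throughout, for cell number relative to DMSO: TDF denotes transformed human dermal fibroblasts of mesenchymal origin.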

SMILES	cell number (HCC1569 [1])	cell number (TDF [2])	H1.0 immunofluorescence intensity (TDF [3])	H1.0 immunofluorescence intensity (HCC1569 [4])
CC(O)C(O)C1CNc2[nH]c(N)nc(=O)c2N1.Cl.Cl [(6R)-5,6,7,8-Tetrahydro-L-biopterin hydrochloride]	105	110	89.2 (inactive)	103 (inactive)
CC(ONC(=O)c1cc(C(F)(F)F)cc(C(F)(F)F)c1)C(=O)Nc1ccc(Cl)cc1 (stereo not given)	85.2	93.3	103 (inactive)	144 (active)
COc1cc(-c2ccc(=O)[nH]n2)ccc1OC(F)F [Zardaverine]	106 ± 5.7	107 ± 9.4	91.5 (inactive)	110 (inactive)
CC1OC(Oc2c(-c3ccc(O)c(O)c3)oc3cc(O)cc(O)c3c2=O)C(O)C(O)C1O (stereo not given) [Quercitrin]	97.5	106	101 (inactive)	99.1 (inactive)
COc1ccc(C2Sc3ccccc3N(CCN(C)C)C(=O)C2OC(C)=O)cc1.Cl (stereo not given) [Diltiazem hydrochloride]	101	100	93 (inactive)	98.3 (inactive)
N[C@H](C(=O)O)c1cc(O)cc(O)c1 [(S)-3,5-Dihydroxyphenylglycine]	101	105	96.4 (inactive)	97.4 (inactive)
O=C(NCCO)c1cc(C(=O)NCCO)cc(C(=O)NCCO)c1	102	104	95.2 (inactive)	96.8 (inactive)
Cc1cnc(NC(=O)C2=C([O-])c3ccccc3S(=O)(=O)N2C)s1.[Na+] [Meloxicam sodium]	102	115	91.1 (inactive)	97.1 (inactive)
C=C1OC(CO)(n2cnc3c(N)ncnc32)C(O)C1O (stereo not given) [Decoyinine]	107	105	91.6 (inactive)	88.3 (inactive)
N[C@@H](Cc1ccc(F)cc1)C(=O)O [p-Fluoro-L-phenylalanine]	104	102	93.4 (inactive)	106 (inactive)
CC(=O)C1=C(O)C=C2Oc3c(C(C)=O)c(O)c(C)c(O)c3C2(C)C1=O (single isomer, unassigned; (+)) [(+)-Usnic acid]	100	109	96.7 (inactive)	91.2 (inactive)
CN(C)CCC(c1ccc(Cl)cc1)c1ccccn1.O=C(O)C=CC(=O)O (racemic)	96.1	107	103 (inactive)	94.5 (inactive)
CCOC(=O)C1=C(C)NC(C)=C(C(=O)OCC)C1c1ccccc1C=CC(=O)OC(C)(C)C [Lacidipine]	93.2	93.4	98.1 (inactive)	125 (inactive)
OCC1OC(n2cnc3c(NCCc4ccccc4)ncnc32)C(O)C1O (stereo not given) [N6-2-Phenylethyladenosine]	99.4	113	87.8 (inactive)	101 (inactive)
Cc1ncc(Cl)cc1NCc1ccc(C(=O)N[C@@H](CC2CCCC2)C(=O)NC2CC2)s1	96.6	96.1	99.9 (inactive)	101 (inactive)
OCC1OC(n2cnc3c(NC4CCCC4)nc(Cl)nc32)C(O)C1O (stereo not given) [2-Chloro-N6-cyclopentyladenosine]	109	104	89.3 (inactive)	80.9 (inactive)
COc1cc2c(CCNC(C)=O)c[nH]c2cc1Cl [6-Chloromelatonin]	101	106	94.8 (inactive)	90 (inactive)
CN1C(C(=O)Nc2ccccn2)=C(O)c2sccc2S1(=O)=O [Tenoxicam]	100	87.8	95 (inactive)	93.3 (inactive)
CCCCCC=CCC(O)C=CC=CC=CC(O)CCCC(=O)O [5(S),12(S)-DIHETE all trans]	101	106	93.5 (inactive)	95 (inactive)
CC[N+](CC)(CC)CCOc1cccc(OCC[N+](CC)(CC)CC)c1OCC[N+](CC)(CC)CC.[I-].[I-].[I-] [Gallamine triethiodide]	101	99	98.8 (inactive)	123 (inactive)
OCCN1CCN(CCCN2c3ccccc3Sc3ccc(Cl)cc32)CC1 [Perphenazine]	88	90.8	116 (inactive)	140 (inactive)
COC(=O)C1C2CC3c4[nH]c5cc(OC)ccc5c4CCN3CC2CC(OC(=O)c2cc(OC)c(OC)c(OC)c2)C1OC (single isomer, unassigned; (-)) [(-)-Isoreserpine]	98.9	107	102 (inactive)	98 (inactive)
CC(C)NCC(O)COc1cccc2[nH]ccc12 (stereo not drawn) [S(-)-Pindolol]	102	107	84.4 (inactive)	98.4 (inactive)
CCCCCC=CCC=CC=CC(O)CC=CCCCC(=O)O (stereo not given)	98.1	99.8	97.3 (inactive)	95.8 (inactive)
CC(=O)ONC1=c2ccccc2=NC1=C1C(=O)Nc2cc(Br)ccc21	55.8	51.1	116 (inactive)	188 (active)

SMILES	cell number (HCC1569 [1])	cell number (TDF [2])	H1.0 immunofluorescence intensity (TDF [3])	H1.0 immunofluorescence intensity (HCC1569 [4])
CCCCCCCCC=CCCCCCCCC(=O)NCCO [N-Oleoylethanolamine]	99.9	108	98.4 (inactive)	115 (inactive)
COc1cc2ncc(-c3ccccc3)nc2cc1OC	100	94.5	94 (inactive)	107 (inactive)
S=C([S-])OC1CC2CC1C1CCCC21.[K+] (stereo not given)	102	97.1	90.2 (inactive)	98.2 (inactive)
CC(C)NCC(O)COc1cccc2ccccc12.Cl (racemic)	101	91.5	98.8 (inactive)	94.2 (inactive)
CC(CN(C)C)CN1c2ccccc2Sc2ccc(C#N)cc21 (stereo not given)	93.5	90.4	118 (inactive)	108 (inactive)
CCCCOC(=O)NS(=O)(=O)c1sc(CC(C)C)cc1-c1ccc(Cn2c(CC)nc3c(C)cc(C)nc32)cc1	99.7	106	84.8 (inactive)	100 (inactive)
CCc1nc(-c2cccc(C)c2)c(-c2ccnc(NC(=O)c3ccccc3)c2)s1	88.3	84.4	87.8 (inactive)	120 (inactive)
CNCCC(Oc1ccc(C(F)(F)F)cc1)c1ccccc1.Cl (stereo not drawn) [R-(-)-Fluoxetine hydrochloride]	92	105	110 (inactive)	117 (inactive)
COc1cc(O)c2c(c1)oc(=O)c1c3cc(O)c(O)cc3oc21 [Wedelolactone]	91.7	74.8	101 (inactive)	91.6 (inactive)
CN1c2ccccc2C(=O)N2CCc3c([nH]c4ccccc34)C21 (stereo not given) [Evodiamine]	61.2	9.57	165 (active)	123 (inactive)
CN(C)CCCn1cc(C2=C(c3c[nH]c4ccccc34)C(=O)NC2=O)c2ccccc21	86.2	79.5	115 (inactive)	139 (inactive)
Cc1cc(Nc2ncc3cc(-c4c(Cl)cccc4Cl)c(=O)n(C)c3n2)ccc1F	36.3	7.32	201 (active)	187 (active)
C[N+]1(C)CCC(OC(=O)C(c2ccccc2)c2ccccc2)CC1.[I-] [4-DAMP methiodide]	100	105	98.6 (inactive)	101 (inactive)
Nc1ccc(C(=O)Nc2cccc(-c3nc(N4CCOCC4)c4oc5ncccc5c4n3)c2)cn1 [PIKfyve Inhibitor]	63.9	56.2	112 (inactive)	151 (active)
O=C(Nc1cc(Cl)cc2c1[nH]c1cnccc12)c1cccnc1 [IKK Inhibitor X]	98.7	91.8	101 (inactive)	106 (inactive)
C=C1CC23CC1(O)CCC2C12C=CC(O)C(C)(C(=O)O1)C2C3C(=O)O (single isomer, unassigned; (+)) [(+)-Gibberellic acid]	108	112	98.6 (inactive)	89.5 (inactive)
CCCCCCCCC#CCC#CCC#CCCCC(=O)O [5,8,11-Eicosatriynoic acid]	97.5 ± 3.3	97.3 ± 8	107 (inactive)	98.5 (inactive)
CC(=O)Oc1ccccc1C(=O)Nc1ncc([N+](=O)[O-])s1 [2-{[(5-nitro-1,3-thiazol-2-yl)amino]carbonyl}phenyl acetate]	89.4	95.5	98.5 (inactive)	103 (inactive)
O=c1cc(O)cc(C=Cc2ccc(O)c(O)c2)o1 [Hispidin]	97.3	94.8	97 (inactive)	108 (inactive)
CCCOC(=O)c1c(-c2ccccc2)nc(CC)c(C(=O)SCC)c1CCC	102	90.7	93.7 (inactive)	96.3 (inactive)
Cn1cc(C=C2C(=O)Nc3cccnc32)c2ccccc21	89.7 and 101	104 and 96	96 (inactive) and 95.3 (inactive)	161 (active) and 98.5 (inactive)
COc1ccc(-c2cnc3c(-c4ccsc4)cnn3c2)cc1 [VEGF Receptor 2 Kinase Inhibitor IV]	94.9	95.5	89 (inactive)	109 (inactive)
CC(C)(C)NCC(O)c1ccc(O)c(CO)c1 (stereo not given) [Salbutamol]	99.7	99.3	95.9 (inactive)	101 (inactive)
O=c1oc(Cl)c(Cl)c2ccccc12 [3,4-Dichloroisocoumarin]	103	109	91.9 (inactive)	88.1 (inactive)
O=P(O)(O)C(Cl)(Cl)P(=O)(O)O [Clodronic acid]	101	103	88.3 (inactive)	102 (inactive)
